Data: PubChem BioAssay (NCI)
Compounds without any hit were thinned out: in the full panel of roughly 79,000, 15% have a hit. Unmarked numbers belong to inactive results. Activity calls are given as the source filed them. Rule as the data show it: active = growth inhibition above about 70%; inactive = the rest.

Columns and labels:
[1] = NCI Yeast Anticancer Drug Screen. Data for the rad50 strain (AID 155);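 also: 0% = growth of vehicle-only cultures of the same strain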; settings: S. cerevisiae rad50 strain growth inhibition; at 50.0 µM; hits give high values
How it was run: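 DNA repair mutant yeast, compound exposure, growth read-out; inhibition is taken relative to vehicle.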

[2] = NCI Yeast Anticancer Drug Screen. Data for the mec2-1 strain (AID 157); settings: S. cerevisiae mec2-1 strain, at 50.0 µM, hits give high values
How it was run: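 Mutant yeast (mec2-1) grown with compound; growth inhibition relative to vehicle control reported.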

[3] = NCI Yeast Anticancer Drug Screen. Data for the sgs1 mgt1 strain (AID 161);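 also: 0% = growth of cultures given vehicle only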; settings: S. cerevisiae sgs1 mgt1 strain, at 50.0 µM, hits give high values
How it was run: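 Growth of a repair-deficient yeast mutant was monitored after compound treatment and expressed as inhibition relative to vehicle-treated cultures.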

[4] = NCI Yeast Anticancer Drug Screen. Data for the cln2 rad14 strain (AID 165);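 also: 0% = growth equal to vehicle treated cultures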; settings: S. cerevisiae cln2 rad14 strain, at 50.0 µM, hits give high values
How it was run: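 Readout is yeast growth inhibition versus vehicle-treated controls, using a strain with cln2 and rad14 alterations exposed to compound.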

[5] = NCI Yeast Anticancer Drug Screen. Data for the bub3 strain (AID 167); settings: S. cerevisiae bub3 mutant strain, at 50.0 µM, hits give high values
How it was run: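 In this screen, a yeast mutant lacking normal mitotic checkpoint function is challenged with compound. Relative growth versus vehicle gives the inhibition value.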

[6] = NCI Yeast Anticancer Drug Screen. Data for the mlh1 rad18 strain (AID 175); settings: S. cerevisiae mlh1 rad18 strain growth inhibition; at 50.0 µM; hits give high values
How it was run: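 Genetically defined yeast (DNA repair-deficient) exposed to compounds; growth inhibition determined relative to vehicle.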

SMILES	growth inhibition [1]	growth inhibition [2]	growth inhibition [3]	growth inhibition [4]	growth inhibition [5]	growth inhibition [6]
O=C(O)CCSC1=CC(=O)C(SCCC(=O)O)=CC1=O	5.35%	-13.2%	-1.4%	-75.7%	4.9%	-15.2%
CC/C(Cl)=N\OC(=O)Nc1ccc(F)cc1F	2.2%	-12.1%	-4.05%	7.05%	-6.45%	-26.4%
Oc1ccccc1CNCc1nc2ccccc2[nH]1	-8.1%	-1.7%	-11.6%	-8.7%	-4.4%	18.6%
Cc1cc2c(s1)C(=O)c1sccc1C2=O	89.7% (active)	90.8% (active)	89.8% (active)	91.5% (active)	87.2% (active)	89% (active)
COc1ccc(N=Nc2ccccc2)cc1	3%	3.8%	-5.6%	-10.6%	-11.8%	-4.95%
CCNC(=O)COc1ccc(Cl)cc1C(C)C	-2.65%	7.75%	15.4%	18.8%	-0.8%	0.7%
CCC(=O)OCC1OC(Oc2ccc(N=Nc3ccccc3)cc2)C(OC(=O)CC)C(OC(=O)CC)C1OC(=O)CC (stereo not drawn)	18.9%	3.4%	34%	1.35%	12.9%	28.2%
O=C1C=C(Nc2ccccc2C(=O)CC(=O)C(=O)Nc2cccc([N+](=O)[O-])c2)c2ccccc2C1=O	-15.2%	12.3%	-7.2%	12.3%	-15.5%	-7.1%
O=C(CCCCCCC(=O)ON1C(=O)CCC1=O)ON1C(=O)CCC1=O	-16.9%	-3.55%	-16.8%	13.8%	-24.4%	-4.1%
CCOC(=O)C1(O)c2ccccc2NC(=S)N1CC(Br)CBr (stereo not drawn)	19.9%	-60.3%	15.8%	-7.6%	2.35%	32.6%
Cc1cc(C(=O)C(C(c2ccccc2)N2CCOCC2)N2CCOCC2)ccc1Cl (stereo not drawn)	4.6%	7.15%	12.8%	-1.35%	10.8%	26.9%
c1ccc(CCCOCCCc2ccccc2)cc1	24.9%	14.8%	9.15%	7.4%	51.2%	22.4%
COc1ccc(C2S/C(=C\c3cccc([N+](=O)[O-])c3)C(=O)N2NC(=O)Cc2ccccc2)cc1 (stereo not drawn)	0.65%	-21.2%	3.85%	-58.6%	36%	12.4%
CCC(C)C(=O)OC1C(=O)OC2CC3C(C)=CC(=O)C(O)C3(C)C3C4(O)OCC23C1C(C)C4O (stereo not drawn)	90.3% (active)	93% (active)	90% (active)	91.3% (active)	90.6% (active)	92.1% (active)
Cc1ccccc1NCC#N	-23.9%	-26%	-19.2%	-15.2%	10%	-11.6%
CCCCN(CC)CCNc1cc(C)nc(/N=C(\N)Nc2ccc(Cl)c(Cl)c2)n1	95.8% (active)	85% (active)	96.3% (active)	29.1%	76.5% (active)	92.5% (active)
C=C1CN2CCc3c([nH]c4ccccc34)C2CC1CC(=O)N(C)C (stereo not drawn)	-33.5%	-26.7%	-24.4%	-1.15%	-32%	-9.65%
CC1(C)COC(C2(C)C(=O)C=C(c3ccccc3)c3ccccc32)=N1 (stereo not drawn)	25.3%	-11.8%	29.8%	12.8%	3.9%	11.8%
COC(=N)CCCl	-1.3%	-3.95%	10.8%	7.2%	-4.55%	1.5%

SMILES	growth inhibition [1]	growth inhibition [2]	growth inhibition [3]	growth inhibition [4]	growth inhibition [5]	growth inhibition [6]
Cc1c(C)c2ccc(OCC(O)COC(C)C)c(C)c2oc1=O (stereo not drawn)	-10.7%	-5.5%	-2.15%	-5.95%	-1.95%	-29.6%
O=[N+]([O-])c1ccc(Cl)c(C(F)(F)F)c1	-0.8%	5.2%	4%	-2.75%	1.2%	-15.7%
COc1ccccc1OCC(O)CNc1ccc(Cl)cc1C(=O)c1ccccc1 (stereo not drawn)	3.25%	21.5%	-8.8%	-12%	-2.7%	-19.4%
CCCCCCCCCCCCCCCCCCCCCCCCSC(=N)N	10.6%	0.15%	16.5%	26.4%	-6.15%	12.9%
COc1ccccc1-n1c(C)nc2c(cnn2CN2CCCCC2)c1=O	0.85%	-6.4%	12.3%	-0.7%	0.95%	12%
CCCCCNC(=O)c1cccc(C)c1	-11.1%	-13.2%	-7.65%	-13.6%	-25.4%	-1.2%
CCN(CC)CCC1(C#N)Cc2ccccc2N(CC)c2ccccc21 (stereo not drawn)	41.8%	5.05%	9.45%	15.6%	7.3%	-19.6%
CCOc1c(OC)ccc(/C(C)=N\O)c1OCC	-2.2%	0.65%	4.8%	-1.7%	11.3%	10.1%
NC(C(=O)O)c1ccccc1C(=O)O (stereo not drawn)	-21.4%	-19.9%	-13.4%	0.8%	-7.8%	-21.9%
O=C1c2cc3c(cc2CC12Cc1ccc4c(c1C2=O)CCCC4)CCCC3 (stereo not drawn)	-3.15%	-4.15%	-10.4%	3.6%	7.35%	9.8%
Nc1cc(Cl)ccc1S(=O)(=O)O	-7.1%	-1.8%	2.1%	-48.8%	-15.1%	-4.4%
CCOC(=O)CN=NNc1ccccc1C(C)=O	21.4%	7.45%	10.9%	-3.3%	3.05%	38.4%
CCOC(=O)CC1(C)NC(=O)NC1=O (stereo not drawn)	4.35%	6.65%	8.45%	-31.8%	-4.4%	1%
CCCNC(=O)Nc1ccccc1OCC	-3.6%	-5.55%	-8.6%	-68%	13.2%	-5.25%
CC(=O)OC[C@]1(O)CC[C@@]23CC1C[C@@H]2CCC1C(C)(C)CCC[C@@]13C (stereo partly drawn)	81.5% (active)	41.6%	64.8%	71.6% (active)	67.7%	64.4%
O=C(O)c1c(Br)c(Br)c(Br)c(Br)c1C(=O)Nc1cc([N+](=O)[O-])ccc1O	14.2%	-8.45%	8.9%	7.9%	4.05%	3.85%
[O-][n+]1ccc(Cl)cc1	-4.15%	-14.8%	-19%	-15.2%	-10.1%	-9.35%
Cc1c2c(cc3c1[nH]c1ccccc13)C(=O)c1ccccc1C2=O	75.5% (active)	68.5%	75.8% (active)	75.3% (active)	68.1%	83.3% (active)
CC(=O)OCC(CBr)(CBr)COC(C)=O	8.85%	-41.4%	-6.05%	-102%	-20.8%	23.1%
